The list is not random: actives were taken first. Their share in the collection is about 3.9%.
FBA Mtb inh: Mtb fructose-bisphosphate aldolase inhibition; P9WQA3; purified M. tuberculosis FBA, fluorescence read-out; inhibition, % at 1 µM; 360,000 tested, 2.3% active; in the data active = inhibition above about 27%;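 note: 0% = vehicle and 100% = reference inhibitor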
Target sequence (P9WQA3 whole entry, looked up): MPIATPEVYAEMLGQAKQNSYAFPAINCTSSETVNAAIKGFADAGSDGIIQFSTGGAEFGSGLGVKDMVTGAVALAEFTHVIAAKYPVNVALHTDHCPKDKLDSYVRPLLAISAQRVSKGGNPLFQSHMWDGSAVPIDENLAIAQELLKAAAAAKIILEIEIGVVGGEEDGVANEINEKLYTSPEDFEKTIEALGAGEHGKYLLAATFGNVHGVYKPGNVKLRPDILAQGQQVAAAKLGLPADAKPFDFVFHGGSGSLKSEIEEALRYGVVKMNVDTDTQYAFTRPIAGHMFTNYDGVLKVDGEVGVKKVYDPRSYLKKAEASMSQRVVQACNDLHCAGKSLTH
GDH-TPI counter: GDH-TPI coupled enzyme inhibition counter-screen; inhibition, % at 4.8 µM; GDH-TPI coupled enzyme counterscreen, NADH absorbance; 360,000 tested, 1.2% active;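 note: 0% = DMSO wells and 100% = wells lacking the enzyme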
CCHF vOTU inh: CCHFV vOTU protease inhibition. 370,000 tested, 0.55% active. AID 651958. Pep-AMC fluorescence. inhibition, % at 11.5 µM; note: 0% = vehicle wells with enzyme and 100% = no enzyme wells
BH1578 lux ind: quorum light induction in luxS cqsA deficient V. cholerae; V. cholerae BH1578 lux reporter, luminescence, 6 h; activation, % at 18.7 µM; 350,000 tested, 0.16% active; AID 588436; in the data active = activation mostly above about 9.7%, no sharp cut-off
Numbers without * were called inactive. Cut-off read from the data, not from the text of the source, unless noted: active = inhibition above about 30%; inactive = the rest.

`CC(=O)C(Sc1ncnc2sc3c(c12)CCCC3)C(C)=O` gave FBA Mtb inh -4, GDH-TPI counter 0, CCHF vOTU inh -1 and BH1578 lux ind -2.
For COc1cccc(NC(=O)c2ccc3c(c2)N(C)CCS3)c1 the results were FBA Mtb inh 8, GDH-TPI counter 10, CCHF vOTU inh -9 and BH1578 lux ind inactive.
CC(=NNc1ccccc1)C(C)=NNc1ccccc1 was read as FBA Mtb inh -1, GDH-TPI counter 8, CCHF vOTU inh -3 and BH1578 lux ind -7.
`CCC(C)n1cnc2c(c1=O)c1nc3ccccc3nc1n2Cc1ccccc1OC` (centres undefined) gave FBA Mtb inh 3, GDH-TPI counter 14, CCHF vOTU inh 11 and BH1578 lux ind 0.
Screening Cc1cc2c(OCC(O)CN3CCCC3)cccc2[nH]1 (centres undefined) returned FBA Mtb inh 0, GDH-TPI counter -4, CCHF vOTU inh 2 and BH1578 lux ind 0.
For C/C(=N\NC(=O)c1ccc(NS(=O)(=O)c2cccs2)cc1)c1ccc(O)cc1O the results were FBA Mtb inh 1, GDH-TPI counter 68*, CCHF vOTU inh 28 and BH1578 lux ind 0.
For O=c1oc2c(CN3CCOCC3)c(O)ccc2c2c1CCCC2 the results were FBA Mtb inh active, GDH-TPI counter 29, CCHF vOTU inh -194 and BH1578 lux ind -1.
Screening O=C(CSc1ccc(Cl)cc1)Nc1nnc(-c2ccco2)o1 returned FBA Mtb inh -3, GDH-TPI counter -1, CCHF vOTU inh -3 and BH1578 lux ind inactive.
Screening Fc1ccc(-c2nc3nc4ccccc4nc3n2Cc2ccco2)cc1 returned FBA Mtb inh -3, GDH-TPI counter 40*, CCHF vOTU inh 3 and BH1578 lux ind -6.
O=C(N/N=C/c1cccc2ccccc12)c1cccc(F)c1 was read as FBA Mtb inh -2, GDH-TPI counter 34*, CCHF vOTU inh 4 and BH1578 lux ind inactive.
For O=C(O)CCn1cc(C2CC(c3ccccc3)=NN2c2ccccc2)c(-c2ccccc2)n1 (centres undefined) the results were FBA Mtb inh active, GDH-TPI counter 9, CCHF vOTU inh -37 and BH1578 lux ind 0.
For COC(=O)c1sc(N)c(C(=O)OC)c1COC(=O)C1CC(=O)N(Cc2ccco2)C1 (centres undefined) the results were FBA Mtb inh 2, GDH-TPI counter 20, CCHF vOTU inh -4 and BH1578 lux ind -1.
Screening COC(=O)C1=CN(C(C)C)C=C(C(=O)OC)C1c1cc(Br)c(OC)c(OC)c1 returned FBA Mtb inh 154*, GDH-TPI counter 6, CCHF vOTU inh -236 and BH1578 lux ind 0.
For O=c1[nH]c2cc3c(cc2cc1CN(CCO)S(=O)(=O)c1ccccc1)OCCO3 the results were FBA Mtb inh 26, GDH-TPI counter 37* and BH1578 lux ind 0.
`Cc1c(CC(=O)O)c(=O)oc2cc(OCc3ccc(F)cc3F)ccc12` gave FBA Mtb inh 156*, GDH-TPI counter 18, CCHF vOTU inh -70 and BH1578 lux ind 1.
For CC1CCc2nc3ccc(S(=O)(=O)N4CCC(C(=O)N5CCCCC5)CC4)cc3c(C(=O)O)c2C1 (centres undefined) the results were FBA Mtb inh -1, GDH-TPI counter -8, CCHF vOTU inh 5 and BH1578 lux ind 0.
CCOc1cc(/C=C(/C#N)c2ccc(F)cc2)ccc1OCc1ccc(C(=O)O)o1 was read as FBA Mtb inh 3, GDH-TPI counter 34*, CCHF vOTU inh 26 and BH1578 lux ind 0.
CCOC(=O)c1cc2c(=O)n3ccccc3nc2n(CCOC)c1=NC(=O)c1ccncc1 was read as FBA Mtb inh 186*, GDH-TPI counter 10, CCHF vOTU inh -155 and BH1578 lux ind -3.
For CCCCn1c(-c2cccs2)nc2nc3ccccc3nc21 the results were FBA Mtb inh active, GDH-TPI counter 23, CCHF vOTU inh -270 and BH1578 lux ind -1.
O=C(O)c1cccc(-c2ccc(/C=N/NC(=O)c3cccnc3)o2)c1 was read as FBA Mtb inh 23, GDH-TPI counter 57*, CCHF vOTU inh -10 and BH1578 lux ind inactive.
For Cc1ccsc1/C=N/NC(=O)c1nnn(-c2nonc2N)c1C(C)C the results were FBA Mtb inh 2, GDH-TPI counter 34*, CCHF vOTU inh 18 and BH1578 lux ind 0.
For C[n+]1ccccc1/C=C/c1ccc([N+](=O)[O-])cc1 the results were FBA Mtb inh -1, GDH-TPI counter 35*, CCHF vOTU inh -6 and BH1578 lux ind inactive.
Screening CCCS(=O)(=O)Nc1c(C(=O)O)[nH]c2ccc(OC)cc12 returned FBA Mtb inh 129*, GDH-TPI counter 1, CCHF vOTU inh -30 and BH1578 lux ind 0.
Screening O=C(C(=O)N1CCN(S(=O)(=O)c2ccc(F)cc2)CC1)c1cccc(C(F)(F)F)c1 returned CCHF vOTU inh 1.
`COc1cccc(/C=N/Nc2nc3ccccc3[nH]2)c1O` gave FBA Mtb inh -4, GDH-TPI counter 36*, CCHF vOTU inh 15 and BH1578 lux ind 0.
For COCCn1c(O)c(/C=N/NC(=O)CSC(=S)N2CCCC2)c(=O)[nH]c1=S the results were FBA Mtb inh -3, GDH-TPI counter 32*, CCHF vOTU inh 13 and BH1578 lux ind -1.
Screening CNC(=O)c1ccc(-c2ccc(OC)cc2)s1 returned FBA Mtb inh active, GDH-TPI counter 26, CCHF vOTU inh -246 and BH1578 lux ind -4.
`N#Cc1nc(COc2ccccc2)oc1NCCCn1ccnc1` gave FBA Mtb inh -2, GDH-TPI counter 11, CCHF vOTU inh 8 and BH1578 lux ind 0.
Screening O=c1[nH]n2c(=O)c3c([nH]c2c1N=Nc1cccc(Cl)c1)CCC3 returned FBA Mtb inh -21, GDH-TPI counter 9, CCHF vOTU inh 23 and BH1578 lux ind 0.
COc1ccc(C(=O)Nc2nc3ccc(S(C)(=O)=O)cc3s2)cc1 was read as FBA Mtb inh 7, GDH-TPI counter 26 and CCHF vOTU inh 20.
CC(=O)Nc1cc(OC(C)=O)c2nonc2c1OC(C)=O was read as FBA Mtb inh 2, GDH-TPI counter 6, CCHF vOTU inh 101* and BH1578 lux ind 0.
For CCC(=O)N1N=C(c2ccc(NS(C)(=O)=O)cc2)CC1c1ccc(C)cc1 (centres undefined) the results were FBA Mtb inh active, GDH-TPI counter 17, CCHF vOTU inh -187 and BH1578 lux ind 1.
Screening CC(C)CNc1oc(-c2ccc(F)cc2)nc1C#N returned FBA Mtb inh 128*, GDH-TPI counter 14, CCHF vOTU inh -28 and BH1578 lux ind 0.
COc1ccc(C(=O)/C=C/Nc2cc(C)on2)c(OC)c1 was read as FBA Mtb inh 2, GDH-TPI counter 40*, CCHF vOTU inh 5 and BH1578 lux ind -1.
For COc1ccccc1CNC(=O)CN1C(=O)NC(c2ccccc2)(c2ccccc2)C1=O the results were FBA Mtb inh 0, GDH-TPI counter 5, CCHF vOTU inh 4 and BH1578 lux ind inactive.

High-throughput results (PubChem)
